# According to PubChem BioAssay (Tox21):
# Records with an inconclusive call do not appear. Unmarked numbers belong to inactive results. The source made the active and inactive calls. Calls come from the whole dose curve; as a rule, active = well fitted cell-killing curve with a large enough effect in the repeat runs; inconclusive = weak or mixed curves, or effect the other way; inactive = flat fitted curve, though single readings scatter.
# Assay: cAMP Responsive Elements (CRE) small molecule antagonists, cell-based qHTS assay: qHTS cell viability counter screen (AID 2060913); note: nearly all actives have a fitted effect of over 40% in size
# Settings: CRE-bla HEK293T viability, CellTiter-Glo luminescence, 5 h; series mostly up to 92.4 µM; viability change, negative = cytotoxic: at the top concentration
# Method in brief: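 Cytotoxicity read in the same wells as the CRE-bla HEK293T antagonist assay: after 3 h compound with 0.25 uM NKH477 final and 2 h beta-lactamase substrate, CellTiter-Glo luminescence measured.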
# % is set by controls: 0 for no effect and ±100 for the full control effect; potency is the fitted concentration of half-maximal effect.
SMILES,Potency,"viability change, negative = cytotoxic"
CCOP(=S)(OCC)Oc1ccc([N+](=O)[O-])cc1,inactive,–
CCCCCC[n+]1ccccc1,inactive,–
CC(C)[N+](C)(CCC(C(N)=O)(c1ccccc1)c1ccccc1)C(C)C,–,-2.13% [at 42.5 µM]
Cc1cc(C)cc(OP(=O)(Oc2cc(C)cc(C)c2)Oc2cc(C)cc(C)c2)c1,–,-22.5%
CCNS(=O)(=O)C(F)(F)C(F)(F)C(F)(F)C(F)(F)C(F)(F)C(F)(F)C(F)(F)C(F)(F)F,–,8.62%
NS(=O)(=O)C(F)(F)C(F)(F)C(F)(F)C(F)(F)C(F)(F)C(F)(F)C(F)(F)C(F)(F)F,–,-4.78%
CC1CC(CC2CCC(N)C(C)C2)CCC1N (configuration not stated),–,6.34%
[Cl][Sn]([c]1ccccc1)([c]1ccccc1)[c]1ccccc1,2590 nM (active),–
O=C(OC1CCCCC1)c1ccccc1C(=O)OC1CCCCC1,–,-17%
CC(C)CCCCCCCOC(=O)c1ccccc1C(=O)OCCCCCCCC(C)C,–,3.22%
O=C(NC(=O)c1ccccc1Cl)Nc1ccc(OC(F)(F)F)cc1,–,2.92%
CC1(C)[C@H](C(=O)O[C@H](C#N)c2cccc(Oc3ccccc3)c2)[C@@H]1/C=C(\Cl)C(F)(F)F,inactive,–
ClC1=C(Cl)[C@]2(Cl)[C@H]3[C@H]([C@H]4C=C[C@H]3C4)[C@@]1(Cl)C2(Cl)Cl,–,-7.51%
O=[N+]([O-])c1c(Cl)c(Cl)c(Cl)c(Cl)c1Cl,inactive,–
CCCCCCCCBr,–,-9.31%
CCC[N+]1(C)CCCC1,inactive,–
ClC1=C(Cl)[C@]2(Cl)[C@@H]3[C@H]4C[C@H]([C@@H]5O[C@H]45)[C@@H]3[C@@]1(Cl)C2(Cl)Cl,–,-11.9%
